Source: PubChem BioAssay
In the library only some 11% were active in any assay of this set; here they are far more common.
IMPase Li inh: membrane-permeable IMPase blocker, potentiated with lithium; actives 0.35% (n = 210,000); Potency, µM (top dose mostly 59.4 µM), actives largely listed as inhibitors; CHO-M1 cells, IP1 TR-FRET (IP-One), carbachol + lithium; AID 1457; active = well fitted curve in the direction sought with a large enough effect; inconclusive = small, poorly fitted or top-dose-only effect, or another doubt; inactive = no such curve, though single readings can be large; an effect the other way counts as inactive or inconclusive;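 note: IP1 builds up when IMPase is blocked and the TR-FRET signal falls; nearly all actives have a fitted effect of over 50% in size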
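CHO-M1, 2000 cells/well, 16–30 h culture; cpd + low Li+, 30 min 37C; lysis with d2-IP1/Eu-anti-IP1 Ab, 10 min RT; TR-FRET 665/620 ratio and 620 channel; AC50 via Hill.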
IMPase cell inh: membrane-permeable compound that blocks inositol monophosphatase; inhibition (IP1 accumulation), % at 46.1 µM; CHO-M1 cells, IP1 accumulation, HTRF TR-FRET ratio; 120,000 tested, under 10 active; active = well fitted curve in the direction sought with a large enough effect in the signal ratio, not every such curve was filed as active; inconclusive = small, poorly fitted or top-dose-only effect, or a change in a side signal; inactive = no such curve, though single readings can be large or run the other way; the % refers to the signal ratio;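 note: cells stimulated with carbachol in lithium chloride buffer; higher means more IMPase inhibition seen as more IP1 and lower FRET ratio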
Target sequence (P97697 whole entry, looked up): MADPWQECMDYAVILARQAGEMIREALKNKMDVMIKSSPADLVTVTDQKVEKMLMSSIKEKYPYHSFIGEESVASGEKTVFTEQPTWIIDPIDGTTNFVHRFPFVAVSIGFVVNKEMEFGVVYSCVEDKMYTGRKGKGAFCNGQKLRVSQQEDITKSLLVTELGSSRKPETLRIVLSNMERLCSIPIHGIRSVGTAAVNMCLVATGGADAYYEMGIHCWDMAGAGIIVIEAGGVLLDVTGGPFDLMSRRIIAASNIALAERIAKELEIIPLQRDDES
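Elevated IP1 in lysates lowers TR-FRET signal (665/620 ratio and 620 channel reported). Cells were CHO-M1, given carbachol (50 uM as added) plus 50mM LiCl, pH 7.4, 30 min, 37C; compounds titrated up to 46 uM; AC50 by Hill equation.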
PNC assembly inh: inhibitors of perinucleolar compartment assembly | AID 2417 | activity change (PNC), negative = inhibition, % at 10 µM | actives 3.1% (n = 140,000) | PC3M PTB-GFP, PNC prevalence imaging, 16 h; active compounds read low;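 active = readout at or below -70, meaning at least 70% loss of cells showing the perinucleolar compartment, a nuclear body marking cancer cells; inconclusive = readout between -30 and a set limit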
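PC3M cells stably expressing PTB-GFP, 750–1000 cells/well, treated 16 h at 37 °C with compound (23 nl of library stock), in duplicate. After paraformaldehyde fixation and Hoechst stain, imaged at 20x; PNC prevalence scored by image analysis.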
ALDH1A1 block: inhibitors of human aldehyde dehydrogenase 1A1; P00352; Purified ALDH1A1, NADH fluorescence, propionaldehyde substrate; Potency, µM (series often up to 75.3 µM), most hits filed as inhibitors; actives 7.3% (n = 220,000); AID 1030
12-hLO inh: 12-hLO (ALOX12) enzyme inhibition. actives 0.12% (n = 150,000). purified 12-hLO, xylenol orange hydroperoxide absorbance. P18054. Potency, µM (doses to about 57.1 µM), actives largely listed as inhibitors; active = well fitted curve in the direction sought with a large enough effect; inconclusive = small, poorly fitted or top-dose-only effect, or another doubt; inactive = no such curve, though single readings can be large; an effect the other way counts as inactive or inconclusive; note: nearly all actives have a fitted effect of over 55% in size
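Purified human 12hLO (150 nM), preincubated 15 min with compound, then 40 uM arachidonic acid for 30 min, room temperature, Hepes pH 7.0 with 0.01% Triton X-100. Hydroperoxide detected by ferrous iron/xylenol orange; 573/405 nm absorbance ratio gives reaction progress.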
HPGD inh: blocks human HPGD enzyme activity; P15428; purified HPGD, NADH fluorescence kinetic, PGE2 substrate; Potency, µM, actives largely listed as inhibitors; actives 4.3% (n = 150,000); AID 894
Target sequence (P15428 whole entry, looked up): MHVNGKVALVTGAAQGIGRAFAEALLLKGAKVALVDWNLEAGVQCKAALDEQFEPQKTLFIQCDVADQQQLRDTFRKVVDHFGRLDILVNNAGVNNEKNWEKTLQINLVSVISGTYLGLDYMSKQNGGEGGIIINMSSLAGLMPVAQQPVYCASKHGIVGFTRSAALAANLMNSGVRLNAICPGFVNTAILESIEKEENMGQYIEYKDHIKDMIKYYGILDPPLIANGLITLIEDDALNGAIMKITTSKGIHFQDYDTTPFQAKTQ
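20 nM HPGD preincubated 15 min at room temperature with compound in 50 mM Tris-HCl pH 8, 0.01% Tween 20. Started with 1 mM NAD+ and 30 uM prostaglandin E2; NADH fluorescence (360/450 nm) read 5 times over 30-s intervals, last minus first.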
Numbers stand for hits; i = inactive; ? = inconclusive; nt = no result given; [ ] = remark or other dose. Unless noted, calls come from the whole dose curve; as a rule, active = well fitted inhibition curve with a large enough effect (not every such curve was filed as active); inconclusive = small, poorly fitted or top-dose-only effect, or another doubt; inactive = no such curve, though single readings can be large or run the other way.

SMILES | IMPase Li inh | IMPase cell inh | PNC assembly inh | ALDH1A1 block | 12-hLO inh | HPGD inh
O=c1cnc2cnc(Oc3cccc(Cl)c3)nc2n1C[C@H]1CCCO1 | i | nt | nt | ? | nt | nt
CN(C)c1ccc2nc3c(C(=O)O)cc(=O)c(O)c-3oc2c1 | i | nt | nt | i[13.5 µM] | i[11.4 µM] | i
CC(C)(C)Nc1nc(N2CCCC2)nc(N2CCCC2)n1 | i | i | ? | 0.5µM | i | i
CN(C)S(=O)(=O)c1cc(NC(=O)CN2CCN(c3ccccc3)CC2)ccc1Cl | i | i | i | i | i | i
COc1cccc(N2CCN(C(=O)C3CCN(S(=O)(=O)c4c(C)noc4C)CC3)CC2)c1 | nt | i | nt | nt | nt | nt
COc1ccc(S(=O)(=O)Nc2ccccc2SC)cc1C | 11µM | i | i | ? | i | i
C/C(CCN1CCCCc2nc(C)c(C)cc21)=N\O[C@@H](C)CN1CCCc2nc(C)c(C)cc21 | nt | nt | nt | i[13.5 µM] | nt | nt
COc1ccc(C(=O)Nc2nccs2)cc1OC | i | i | i | i | i | i
O=C(NCc1cccnc1)c1cccc2c1C(=O)N(C1CCCCC1)C2 | i | i | -100 | i | i | i
O=C(CN1CCN(C(c2ccccc2)c2ccccc2)CC1)N1CCOCC1 | i | i | i | i | i | i
CCC(C)C(=O)OC1CC(O)C=C2C=CC(C)C(CCC(O)CC(O)CC(=O)O)C21 (stereo not drawn) | i | nt | nt | i | i | i
CCCCCCCCCCCCCCC(C(=O)OC)C(O)(CC(=O)OC)C(=O)OC (stereo not drawn) | i | nt | nt | i | i | i
OCC(CO)(CBr)CBr | i | nt | nt | ? | i | i
Cc1cc(O)c(Oc2cc(C)cc(O)c2O)c(O)c1 | i | nt | nt | 8.9µM | nt | nt
Cc1ccc(S(=O)(=O)O[C@H]2CC(C(C)(C)C)CC[C@@H]2c2ccccc2)cc1 (stereo partly drawn) | i | nt | nt | i[13.5 µM] | nt | i
COc1cccc(Cn2c(=O)cnc3cnc(N4CCN(C)CC4)nc32)c1 | i | nt | nt | ? | nt | nt
Cc1noc2ncc(C(=O)c3cc(F)ccc3O)cc12 | i | i | i | i | i | i
CCOC(=O)N1CCN(C(=O)CSc2ccc3nnc(CCNC(=O)c4ccccc4)n3n2)CC1 | i | nt | nt | i | nt | nt
CCN(CC)c1ccc(C=C2C(=O)OC(C)(C(C)(C)C)OC2=O)cc1 (stereo not drawn) | i | i | i | i | i | i
Cc1cccc(Oc2nc3c(c(=O)n(C)c(=O)n3C)n2Cc2ccccc2)c1C | nt | i | nt | nt | nt | nt
CCOC(=O)c1c(N)sc2c1CCN(Cc1ccccc1)C2 | i | nt | nt | i | i[0.00818 µM] | i
Cc1ccc(/C=N/N2CCCCC2)o1 | i | nt | nt | i | nt | nt
C[C@@H]1C(=O)CC2C(C)(C)CCC[C@]2(C)[C@@]1(O)CCc1ccoc1 (stereo partly drawn) | i | nt | nt | ? | nt | i
CCCCCCCc1cc2c(cn1)=C(OC)C(C)(OC(C)=O)C(=O)C=2Cl (stereo not drawn) | i | nt | nt | i | nt | i
O=C(NC(=S)NNC(=O)c1ccccc1[N+](=O)[O-])c1ccccc1 | i | i | i | 10µM | i | 31.6µM
SMILES | IMPase Li inh | IMPase cell inh | PNC assembly inh | ALDH1A1 block | 12-hLO inh | HPGD inh
Cc1ccc(N2C(=O)[C@@H]3[C@H](C2=O)C2c4ccccc4C=CN2[C@@H]3C(=O)c2ccco2)cc1 (stereo partly drawn) | i | i | i | 4.47µM | i | 31.6µM
CCCCOc1ccc(S(=O)(=O)N2CCN(c3ccccc3OCC)CC2)cc1 | nt | i | nt | nt | nt | nt
Cc1ccc(N2C(=O)C3C4C=CC(CNC(=S)Nc5ccc(F)cc5)(O4)C3C2=O)cc1 (stereo not drawn) | i | nt | -80.2 | 0.398µM | i | 17.8µM
O=C(NC(=S)Nc1cccc(NC(=O)c2ccccc2Cl)c1)c1cccs1 | i | nt | i | 4.5µM | i | i
Cc1ccc(NC(=S)NNC(=S)NC2CCCCC2)cc1 | i | nt | nt | 3.2µM | nt | nt
CC1(C)CC(=O)C=C(Nc2ccccn2)C1 | i | i | ? | 8.9µM | i | i
Nc1nonc1-c1noc(-c2ccccc2)n1 | i | i | -100 | i | i | i
Cc1ccccc1N1CCN(C(=S)c2ccc(-c3cccc([N+](=O)[O-])c3)o2)CC1 | i | nt | nt | 8.91µM | nt | nt
COc1ccccc1C(=O)NCc1ccc2c(c1)OCO2 | i | i | ? | i | i | 14µM
COc1ccc(/C=N/N(Cc2ccccc2)c2ccccc2)cc1O | i | nt | nt | i | nt | nt
COc1cccc(NC(=S)N2CCN(c3ccc([N+](=O)[O-])cc3)CC2)c1 | i | nt | nt | 7.9µM | nt | nt
N#CC1=C(N)Oc2cc(O)ccc2C1c1ccncc1 (stereo not drawn) | i | i | ? | i | i | i
COc1cc(CCC(=O)OCC(=O)NC2CCCC(C)C2C)cc(OC)c1OC (stereo not drawn) | i | nt | nt | ? | nt | nt
Cc1c(C(=O)N2CCN(Cc3ccccc3)CC2)sc2ncnc(N3CCOCC3)c12 | i | i | i | 25µM | i | i
C[C@H](NS(=O)(=O)c1ccccc1)C(=O)OCC(=O)NC(=O)Nc1ccc2c(c1)OCCO2 | i | nt | i | 14µM | i | i
Cc1ccc(S(=O)(=O)NCCCNC(=O)c2ccccc2)cc1 | i | i | i | 13µM | i | i
NCCCCCCNS(=O)(=O)c1ccc2c(Cl)cccc2c1 | i | i | nt | ? | i | i
O=C(CCS(=O)(=O)c1ccc(Br)cc1)Nc1cc(F)ccc1F | i | nt | i | 22µM | i | i
Cc1cccc(NC(=S)NNC(=S)NC2CCCCC2)c1C | i | nt | nt | 2µM | nt | nt
COC(=O)C(Cc1c[nH]c2ccccc12)NC(=O)COc1cccc(C)c1 (stereo not drawn) | nt | i | nt | nt | nt | nt
NC(CCC(=O)N[C@@H](CS)C(=O)NCC(=O)O)C(=O)O (stereo partly drawn) | i | nt | nt | i | i | i
Cc1ccc(-n2nnnc2SCC(=O)c2cc(C)n(CC3CCCO3)c2C)cc1 (stereo not drawn) | i | i | i | i | i | i
COc1ccccc1-n1nnnc1SCc1cc2c(cc1Br)OCO2 | i | i | i | 4.47µM | i | ?
Fc1ccc2[nH]c3c(N4CCN(c5ccccc5)CC4)ncnc3c2c1 | i | i | -126.1 | i | i | ?
O=C(Nc1scc(-c2ccccc2)c1C(=O)O)c1ccco1 | i | i | i | i | i | i
Cc1cc(C)nc(/N=C(\N)C2=C(O)CC(C)(C)CC2=O)n1 | i | i | i | 3.16µM | i | i
O=[N+]([O-])/C(C(Cl)=C(Cl)Cl)=C(/Sc1ccccc1)N1CCCCC1 | nt | nt | nt | 18µM | nt | nt
Cc1ccc(SCCNC(=O)CN(c2ccccc2)S(=O)(=O)N(C)C)cc1 | nt | i | nt | nt | nt | nt
COc1ccc(Cl)cc1-c1n[nH]c(=S)o1 | 6.31µM | ? | i | ? | i | ?
